Source: PubChem
mHTT-CaM PPI inh = mutant huntingtin-calmodulin interaction inhibitors – biochemical, AlphaScreen, primary screen | P42858 | AlphaScreen His-mHTT/GST-CaM binding, luminescence | inhibition, % at 15 µM | 3.6% of 190,000 active | AID 1671202, 2021;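 further: 0% = both proteins with DMSO and 100% = one protein alone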
Pf apPOL inh = Pf-apPOL inhibitors, biochemical, fluorescence; Recombinant Pf-apPOL, molecular beacon fluorescence, 1.5 h; inhibition, % at 10 µM; 0.25% of 210,000 active
Active calls of the source: *. This is a sample that favours compounds with a hit; in the whole collection about 3.6% have one here. No stated cut-off is given here; in the data, active means inhibition above about 50%; inactive means the rest.

Results for COc1cc(/C=C(\C#N)c2nc3ccccc3[nH]2)cc(Br)c1O ?
mHTT-CaM PPI inh: 1; Pf apPOL inh: 8

What do the screens show for `Cc1sc2cc(C(=O)N3CCCCC3)[nH]c2c1CN1CCOCC1`?
mHTT-CaM PPI inh: 31; Pf apPOL inh: 4

How did COc1cccc(C2C=C(c3ccc(F)cc3)Nc3ncnn32)c1OC(F)F (stereo not drawn) do in these assays?
mHTT-CaM PPI inh: 73*; Pf apPOL inh: -5

How did COc1cccc(C2C3=C(CC(C)(C)CC3=O)Nc3nc(-c4cccc(Cl)c4)nn32)c1 (stereo not drawn) do in these assays?
mHTT-CaM PPI inh: 1; Pf apPOL inh: -2

Results for COc1ccccc1N1C(=O)c2ccccc2NC1c1ccc(NC(C)=O)cc1 (stereo not drawn) ?
mHTT-CaM PPI inh: 4; Pf apPOL inh: 1

Results for Cc1ccc2nc(NC(=O)c3cc([N+](=O)[O-])cc([N+](=O)[O-])c3)sc2c1 ?
mHTT-CaM PPI inh: -1; Pf apPOL inh: 3

Results for CCc1ccc(NC(=O)N2CCOc3ccccc32)cc1 ?
mHTT-CaM PPI inh: -7; Pf apPOL inh: -4

What do the screens show for `Cc1cc(C)c(S(=O)(=O)NCCn2c(C)cc3ccccc32)c(C)c1`?
mHTT-CaM PPI inh: 62*; Pf apPOL inh: 6

What do the screens show for `O=C(NCCNc1ccc(Nc2ccccn2)nn1)c1ncccn1`?
mHTT-CaM PPI inh: 100*; Pf apPOL inh: -1

How did O=[N+]([O-])c1ccc(S(=O)(=O)/C=C/C=C/N2CCCCC2)cc1 do in these assays?
mHTT-CaM PPI inh: 93*; Pf apPOL inh: 7

Results for O=C(c1cc(C2CC2)n(C2CCS(=O)(=O)C2)n1)N1CCN(c2cccc(Cl)c2)CC1 (stereo not drawn) ?
mHTT-CaM PPI inh: 84*; Pf apPOL inh: -3

What do the screens show for `O=C1C(=Cc2ccco2)Oc2cc(O)ccc21`?
mHTT-CaM PPI inh: 9; Pf apPOL inh: 33

Results for O=C1NC(=Nc2ccccc2)S/C1=C/c1cc(Br)ccc1O ?
mHTT-CaM PPI inh: 55*; Pf apPOL inh: -41

What do the screens show for `Fc1ccc(-c2csc(Nc3ccc(Oc4ccccc4)cc3)n2)cc1`?
mHTT-CaM PPI inh: 48; Pf apPOL inh: -2

What do the screens show for `CCCSc1nnc2c(n1)[nH]c1c(C)cccc12`?
mHTT-CaM PPI inh: 9; Pf apPOL inh: -4

How did S=c1[nH]nc(-c2ccccn2)n1/N=C/C=C/c1ccco1 do in these assays?
mHTT-CaM PPI inh: active

Results for O=C(NCc1ccccc1)O[C@@H]1C[C@H]2C[C@@H]1[C@H]1CCCCN1C2 ?
mHTT-CaM PPI inh: 18; Pf apPOL inh: -3

How did Cc1cc2c(N3CCC(C(=O)Nc4ccc(F)c(F)c4)CC3)nccc2s1 do in these assays?
mHTT-CaM PPI inh: 5; Pf apPOL inh: -2

Results for COc1ccccc1C(=O)N1CCCC(C)(C(=O)NCc2ccccc2)C1 (stereo not drawn) ?
mHTT-CaM PPI inh: -12; Pf apPOL inh: -3

What do the screens show for `Cc1c(Cl)c(=O)[nH]c2ccccc12`?
Pf apPOL inh: -8

Results for COc1ccc2c(c1)N1CCN(c3ccc(C)cc3)CC1C(C(=O)NC1CC1)C2 (stereo not drawn) ?
mHTT-CaM PPI inh: 65*; Pf apPOL inh: 2

How did O=C(Cn1c(-c2nnco2)cc2ccccc21)NCc1ccco1 do in these assays?
mHTT-CaM PPI inh: 69*; Pf apPOL inh: 25

How did Cn1cc(CCCC(=O)NC2CCCCCCC2)c2ccccc21 do in these assays?
mHTT-CaM PPI inh: 21; Pf apPOL inh: -15

Results for CC(C)CCNC(=O)C1CCN(c2nc3ccc(-c4cncnc4)nc3s2)CC1 ?
mHTT-CaM PPI inh: 1; Pf apPOL inh: -1

What do the screens show for `Nc1ccc(-c2ccc(S(=O)(=O)c3ccc(-c4ccc(N)cc4)cc3)cc2)cc1`?
mHTT-CaM PPI inh: 62*; Pf apPOL inh: -2

What do the screens show for `COCCNC(=O)C1CCN(Cc2cc3ccccc3n2Cc2cccc(Cl)c2)CC1`?
mHTT-CaM PPI inh: 91*; Pf apPOL inh: 0

How did CCn1c(=O)c2c(ncn2CC(C)C)n(-c2ccccc2C)c1=O do in these assays?
mHTT-CaM PPI inh: 2; Pf apPOL inh: 0

Results for COc1ccc(Cl)cc1NS(=O)(=O)c1cc2c(s1)CCN(C(C)=O)C2 ?
mHTT-CaM PPI inh: 4; Pf apPOL inh: -3

How did CCCn1cc(C2=CCN(C(=O)Nc3ccc4c(c3)OCCO4)CC2)c2cccnc21 do in these assays?
mHTT-CaM PPI inh: 59*; Pf apPOL inh: -4

What do the screens show for `CN1c2ccccc2C(C)(C)C12C=Cc1cc(Br)cc([N+](=O)[O-])c1O2` (stereo not drawn)?
Pf apPOL inh: -499

How did CCC(=O)NC(c1ccc2c(c1)OCO2)c1cc(Cl)c2cccnc2c1O (stereo not drawn) do in these assays?
mHTT-CaM PPI inh: 96*; Pf apPOL inh: -2

Results for O=C(CN(c1ccc(Cl)c(C(F)(F)F)c1)S(=O)(=O)c1ccccc1)Nc1cccnc1 ?
mHTT-CaM PPI inh: 35; Pf apPOL inh: 7

What do the screens show for `COc1ccc(C=O)cc1OCc1ccccc1[N+](=O)[O-]`?
mHTT-CaM PPI inh: 1; Pf apPOL inh: 94*

How did Cc1sc2nc(SCC(=O)c3ccc(O)c(O)c3)[nH]c(=O)c2c1C do in these assays?
mHTT-CaM PPI inh: 68*; Pf apPOL inh: -1

What do the screens show for `Cc1nccn1CC(C)C(=O)O` (stereo not drawn)?
mHTT-CaM PPI inh: 0; Pf apPOL inh: 1

What do the screens show for `C=CCn1c(N)cc(=O)nc1SCC(=O)Nc1ccc(Cl)cn1`?
mHTT-CaM PPI inh: 1; Pf apPOL inh: 4

How did CCN(C)C(=O)c1csc(-c2ccc(OC(C)C)cc2)n1 do in these assays?
mHTT-CaM PPI inh: 1; Pf apPOL inh: -3

How did O=C(NCCCN1CCCC1)c1ccc(-c2ccc(N3CCSCC3)nc2)cc1 do in these assays?
mHTT-CaM PPI inh: 27; Pf apPOL inh: 5

What do the screens show for `O=C(Nc1ccc2c(c1)OCCO2)c1coc(NC(=O)C2CC2)n1`?
mHTT-CaM PPI inh: -7; Pf apPOL inh: 0

Results for CC(=O)Nc1cccnc1-c1ccc(C(=O)Nc2ccc(C(C)C)cc2)cc1 ?
mHTT-CaM PPI inh: 24; Pf apPOL inh: 1

What do the screens show for `O=C1NC(=Nc2ccccc2Cl)S/C1=C/c1ccc([N+](=O)[O-])cc1`?
mHTT-CaM PPI inh: 43; Pf apPOL inh: 19

Results for CCNC(=O)c1cncc(-c2ccc(F)cc2F)c1 ?
mHTT-CaM PPI inh: 5; Pf apPOL inh: 38

How did CN1CCN(C(=N)C(C#N)=Cc2[nH]c3ccccc3c2O)CC1 do in these assays?
mHTT-CaM PPI inh: 24; Pf apPOL inh: 1

What do the screens show for `O=C1OC(c2ccc(Cl)cc2)=N/C1=C\c1ccco1`?
mHTT-CaM PPI inh: -4; Pf apPOL inh: -5

How did Oc1ccc(-c2[nH]ncc2Oc2ccccc2)c(O)c1O do in these assays?
mHTT-CaM PPI inh: 100*; Pf apPOL inh: -2

What do the screens show for `O=C(/C=C/c1ccco1)Nc1ccc(NC(=O)c2ccco2)cc1`?
mHTT-CaM PPI inh: 30; Pf apPOL inh: -6

What do the screens show for `COc1ccc(C)cc1NC(=O)N1CC2CCCN2c2ccccc21` (stereo not drawn)?
mHTT-CaM PPI inh: 83*; Pf apPOL inh: 0

What do the screens show for `CCc1[nH]c2ccccc2c1C`?
mHTT-CaM PPI inh: 50*; Pf apPOL inh: -11

What do the screens show for `O=C(Nc1nc2c(s1)CN(C(=O)c1cc(C3CC3)on1)CC2)c1ccco1`?
mHTT-CaM PPI inh: -10; Pf apPOL inh: -2

What do the screens show for `NS(=O)(=O)c1ccc(NC(=O)CSc2nnc(-c3ccco3)o2)cc1`?
Pf apPOL inh: -6
